PubChem BioAssay (NCATS)
Where “and” joins values, the source holds several entries; their conditions need not be identical. Equal entries are not always repeated. Unmarked numbers belong to inactive results. Records with an inconclusive call do not appear. Entries that show only a call come without a potency. Calls of active or inactive are those of the source. Unless noted, calls come from the whole dose curve; as a rule, active = well fitted curve in the direction sought with a large enough effect; inconclusive = small, poorly fitted or top-dose-only effect, or another doubt; inactive = no such curve, though single readings can be large; an effect the other way counts as inactive or inconclusive.

Key:
Es-2 = assay: Primary qHTS to identify gynecologic anti-cancer compounds using libraries of approved drugs and bioactive compounds (AID 1345084); settings: Gynecologic cancer cell panel viability, ATPlite luminescence, 48 h; series mostly up to 57.5 µM; note: nearly all actives have a fitted effect of over 55% in size; note: potency is the fitted concentration of half-maximal effect
How it was run: (§1)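 In this quantitative HTS, cell killing is estimated from loss of ATP-dependent luciferase light. Cells see five compound concentrations over a 48 h exposure.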

HeLa = assay: as above; settings: Gynecologic cancer cell panel viability, ATPlite luminescence, 48 h; series mostly up to 57.5 µM
How it was run: as §1

Hek293T = assay: as above; settings: Gynecologic cancer cell panel viability, ATPlite luminescence, 48 h, control line for the selectivity index; series mostly up to 57.5 µM
How it was run: as §1

JEG-3 = assay: as above; settings: Gynecologic cancer cell panel viability, ATPlite luminescence, 48 h; series mostly up to 57.5 µM
How it was run: as §1

OV90 = assay: as above; settings: Gynecologic cancer cell panel viability, ATPlite luminescence, 48 h; series mostly up to 57.5 µM
How it was run: as §1

PA-1 = assay: as above; settings: Gynecologic cancer cell panel viability, ATPlite luminescence, 48 h; series mostly up to 57.5 µM
How it was run: as §1

SKOV3 = assay: as above; settings: Gynecologic cancer cell panel viability, ATPlite luminescence, 48 h; series mostly up to 57.5 µM
How it was run: as §1

Tov-21-G = assay: as above; settings: Gynecologic cancer cell panel viability, ATPlite luminescence, 48 h; series mostly up to 57.5 µM
How it was run: as §1

Tov112D = assay: as above; settings: Gynecologic cancer cell panel viability, ATPlite luminescence, 48 h; series mostly up to 57.5 µM
How it was run: as §1

astro = assay: Drug repurposing screens with cells derived from glioblastoma tumor samples (AID 1345199); settings: viability, ATP luminescence, 48 h; series mostly up to 45.9 µM; note: nearly all actives have a fitted effect of over 40% in size; note: potency is the fitted concentration of half-maximal effect
How it was run: (§2)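 Four patient lines of CD133+ GBM neurospheres were screened at several concentrations; hits were retested in those lines plus three slower-growing GBM lines, using 48-hour treatment and ATP-based viability.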

[1] = molecular target: Nuclear receptor subfamily 1 group I member 2 (Rattus norvegicus) (UniProt Q9R1A7); assay: qHTS assay for small molecule activators of the rat pregnane X receptor (rPXR) signaling pathway (AID 651751; call rule not given here); settings: rPXR reporter cells, luciferase (One-Glo), 24 h
[2] = Drug repurposing screens with cells derived from glioblastoma tumor samples (AID 1345199); settings: GBM patient neurospheres viability, ATP luminescence, 48 h; note: nearly all actives have a fitted effect of over 40% in size; note: potency is the fitted concentration of half-maximal effect
How it was run: as §2

[3] = qHTS assay for small molecule activators of the human pregnane X receptor (PXR) signaling pathway (AID 720659; call rule not given here)
[4] = at 45.9 µM (top of the series), tumour line B
[5] = at 45.9 µM (top of the series), tumour line D
[6] = at 46.1 µM (top of the series), tumour line C
[7] = at 20 µM (top of the series), tumour line C
[8] = at 21.2 µM (top of the series), tumour line B
[9] = at 21.2 µM (top of the series), tumour line D
[10] = at 21.3 µM (top of the series), tumour line A
[11] = at 46 µM (top of the series), tumour line A

Chain of Nuclear receptor subfamily 1 group I member 2 (Rattus norvegicus) (Q9R1A7 whole entry, looked up): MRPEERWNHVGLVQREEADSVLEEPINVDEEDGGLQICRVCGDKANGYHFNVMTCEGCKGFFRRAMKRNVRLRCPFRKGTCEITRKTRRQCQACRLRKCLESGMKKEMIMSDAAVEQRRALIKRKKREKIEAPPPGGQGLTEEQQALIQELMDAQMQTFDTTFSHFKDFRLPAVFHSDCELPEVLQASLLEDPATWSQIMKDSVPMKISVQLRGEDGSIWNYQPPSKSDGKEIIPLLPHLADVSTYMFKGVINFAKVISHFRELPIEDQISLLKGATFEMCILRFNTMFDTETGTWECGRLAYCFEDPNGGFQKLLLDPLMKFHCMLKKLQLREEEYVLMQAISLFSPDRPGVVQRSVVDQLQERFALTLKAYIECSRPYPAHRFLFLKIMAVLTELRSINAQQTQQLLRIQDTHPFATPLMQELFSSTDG

For `CC(C)(C)CC(C)(C)c1ccc(O)c(-n2nc3ccccc3n2)c1`, the Potency (Es-2) was “inactive”, the Potency (HeLa) was “inactive” and the Potency (Hek293T) was “inactive”. The Potency (JEG-3) was “inactive”, the Potency (OV90) was “inactive” and the Potency (PA-1) was “inactive”. For the same compound, the Potency (SKOV3) was “inactive”, the Potency (Tov-21-G) was “inactive” and the Potency (Tov112D) was “inactive”. For the same compound, the Potency (astro) was “inactive” and the max response [1] was 0.874%.
In the case of `CC1(C)OC[C@@H]2O[C@@]3(C(=O)O)OC(C)(C)O[C@H]3[C@@H]2O1`, the Potency (Es-2) was “inactive”, the Potency (HeLa) was “inactive” and the Potency (Hek293T) was “inactive”. For the same compound, the Potency (JEG-3) was “inactive”, the Potency (OV90) was “inactive” and the Potency (PA-1) was “inactive”. The Potency (SKOV3) was “inactive”, the Potency (Tov-21-G) was “inactive” and the Potency (Tov112D) was “inactive”. For the same compound, the activity, negative = cell killing [2, 4] was 2.23%, the activity, negative = cell killing [2, 5] was 2.89% and the activity, negative = cell killing [2, 6] was -11.9%. The Potency (astro) was “inactive”, the max response [1] was 0.338% and the outcome [3] was “inactive”.
In the case of `CC(C)Nc1cccnc1N1CCN(C(=O)c2cc3cc(NS(C)(=O)=O)ccc3[nH]2)CC1`, the Potency (Es-2) was “inactive”, the Potency (HeLa) was “inactive” and the Potency (Hek293T) was “inactive”. The Potency (JEG-3) was “inactive”, the Potency (OV90) was “inactive” and the Potency (PA-1) was “inactive”. For the same compound, the Potency (SKOV3) was “inactive”, the Potency (Tov-21-G) was “inactive” and the Potency (Tov112D) was “inactive”. The activity, negative = cell killing [2, 4] was -14.1%, the activity, negative = cell killing [2, 5] was 0.603% and the Potency (astro) was “inactive”.
For `CCCCCCCCOc1ccc(C(=O)c2ccccc2)c(O)c1`, the Potency (Es-2) was “inactive”, the Potency (HeLa) was “inactive” and the Potency (Hek293T) was “inactive”. For the same compound, the Potency (JEG-3) was “inactive”, the Potency (OV90) was “inactive” and the Potency (PA-1) was “inactive”. For the same compound, the Potency (SKOV3) was “inactive”, the Potency (Tov-21-G) was “inactive” and the Potency (Tov112D) was “inactive”. The activity, negative = cell killing [2, 4] was -18.7%, the activity, negative = cell killing [2, 5] was -9.16% and the activity, negative = cell killing [2, 6] was -24.6%. For the same compound, the Potency (astro) was “inactive”, the max response [1] was -1.61% and the outcome [3] was “inactive”.
With `C=CCN1CCc2nc(N)sc2CC1` the Potency (Es-2) was “inactive”, the Potency (HeLa) was “inactive” and the Potency (Hek293T) was “inactive”. The Potency (JEG-3) was “inactive”, the Potency (OV90) was “inactive” and the Potency (PA-1) was “inactive”. For the same compound, the Potency (SKOV3) was “inactive”, the Potency (Tov-21-G) was “inactive” and the Potency (Tov112D) was “inactive”. For the same compound, the activity, negative = cell killing [2, 4] was -26.9%, the activity, negative = cell killing [2, 5] was -19.4% and the activity, negative = cell killing [2, 6] was -3.6%. The Potency (astro) was “inactive”.
For `CC(C)(C)NC[C@H](O)COc1cccc2c1CCCC2=O`, the Potency (Es-2) was “inactive”, the Potency (HeLa) was “inactive” and the Potency (Hek293T) was “inactive”. For the same compound, the Potency (JEG-3) was “inactive”, the Potency (OV90) was “inactive” and the Potency (PA-1) was “inactive”. The Potency (Tov-21-G) was “inactive”, the Potency (Tov112D) was “inactive” and the activity, negative = cell killing [2, 7] was 5.11%. The activity, negative = cell killing [2, 8] was -13.9%, the activity, negative = cell killing [2, 9] was -6.37% and the activity, negative = cell killing [2, 10] was -24.3%. The Potency (astro) was “inactive”.
For `O=C(CN1CCN(Cc2ccc3c(c2)OCO3)CC1)N1c2ccccc2Sc2ccccc21`, the Potency (Es-2) was “inactive”, the Potency (HeLa) was “inactive” and the Potency (Hek293T) was “inactive”. The Potency (JEG-3) was “inactive”, the Potency (OV90) was “inactive” and the Potency (PA-1) was “inactive”. For the same compound, the Potency (Tov-21-G) was “inactive” and the Potency (Tov112D) was “inactive”.
In the case of `CCCCC(CC)COC(=O)c1ccc(N(C)C)cc1` (stereo not given), the Potency (Es-2) was “inactive”, the Potency (HeLa) was “inactive” and the Potency (Hek293T) was “inactive”. For the same compound, the Potency (JEG-3) was “inactive”, the Potency (OV90) was “inactive” and the Potency (PA-1) was “inactive”. For the same compound, the Potency (SKOV3) was “inactive”, the Potency (Tov-21-G) was “inactive” and the Potency (Tov112D) was “inactive”. It also gave an activity, negative = cell killing [2, 4] of -7.11%, an activity, negative = cell killing [2, 5] of -11.8% and an activity, negative = cell killing [2, 6] of -2.69%. For the same compound, the Potency (astro) was “inactive” and the max response [1] was 5.66% and 6.49%.
In the case of `NS(=O)(=O)c1cc(C(=O)O)cc(N2CCCC2)c1Oc1ccccc1`, the Potency (Es-2) was “inactive”, the Potency (HeLa) was “inactive” and the Potency (Hek293T) was “inactive”. For the same compound, the Potency (JEG-3) was “inactive”, the Potency (OV90) was “inactive” and the Potency (PA-1) was “inactive”. The Potency (Tov-21-G) was “inactive”, the Potency (Tov112D) was “inactive” and the activity, negative = cell killing [2, 7] was 0.209%. The activity, negative = cell killing [2, 8] was -9.72%, the activity, negative = cell killing [2, 9] was -3.36% and the activity, negative = cell killing [2, 10] was -12.4%. For the same compound, the Potency (astro) was “inactive”.
With `CC(C)NCC(O)c1ccc2ccccc2c1` (stereo not given) the Potency (Es-2) was “inactive”, the Potency (HeLa) was “inactive” and the Potency (Hek293T) was “inactive”. For the same compound, the Potency (JEG-3) was “inactive”, the Potency (OV90) was “inactive” and the Potency (PA-1) was “inactive”. The Potency (Tov-21-G) was “inactive”, the Potency (Tov112D) was “inactive” and the activity, negative = cell killing [2, 4] was -12.4%. For the same compound, the activity, negative = cell killing [2, 5] was -5.15%, the activity, negative = cell killing [2, 6] was -5.59% and the Potency (astro) was “inactive”.
For `O=C1C(CCS(=O)c2ccccc2)C(=O)N(c2ccccc2)N1c1ccccc1` (stereo not given), the Potency (Es-2) was “inactive”, the Potency (HeLa) was “inactive” and the Potency (Hek293T) was “inactive”. The Potency (JEG-3) was “inactive”, the Potency (OV90) was “inactive” and the Potency (PA-1) was “inactive”. For the same compound, the Potency (Tov-21-G) was “inactive”, the Potency (Tov112D) was “inactive” and the activity, negative = cell killing [2, 7] was 4.04%. For the same compound, the activity, negative = cell killing [2, 8] was 2.69%, the activity, negative = cell killing [2, 9] was 2.83% and the activity, negative = cell killing [2, 10] was -0.0177%. For the same compound, the Potency (astro) was “inactive”.
With `CC(=O)OCC(=O)[C@H]1CC[C@H]2[C@@H]3CCC4=CC(=O)CC[C@]4(C)[C@H]3CC[C@]12C` the Potency (Es-2) was “inactive”, the Potency (HeLa) was 11.2 µM (active) and the Potency (Hek293T) was “inactive”. The Potency (JEG-3) was “inactive”, the Potency (OV90) was “inactive” and the Potency (SKOV3) was “inactive”. The Potency (Tov-21-G) was “inactive”, the Potency (Tov112D) was “inactive” and the activity, negative = cell killing [2, 6] was -12.5%. For the same compound, the Potency ([2]; tumour line A) was 8.91 µM (active) and the Potency (astro) was “inactive”.
With `CC[N+](C)(CC)CCOC(=O)C(O)(c1ccccc1)C1CCCCC1` (stereo not given) the Potency (Es-2) was “inactive”, the Potency (HeLa) was “inactive” and the Potency (Hek293T) was “inactive”. For the same compound, the Potency (JEG-3) was “inactive”, the Potency (OV90) was “inactive” and the Potency (PA-1) was “inactive”. For the same compound, the Potency (Tov-21-G) was “inactive”, the Potency (Tov112D) was “inactive” and the activity, negative = cell killing [2, 4] was 4.51%. For the same compound, the activity, negative = cell killing [2, 5] was -27.2%, the activity, negative = cell killing [2, 6] was -9.68% and the Potency (astro) was “inactive”.
With `Nc1nc(N)c(-c2ccccc2)s1` the Potency (Es-2) was “inactive”, the Potency (HeLa) was “inactive” and the Potency (Hek293T) was “inactive”. For the same compound, the Potency (JEG-3) was “inactive”, the Potency (OV90) was “inactive” and the Potency (SKOV3) was “inactive”. The Potency (Tov-21-G) was “inactive”, the Potency (Tov112D) was “inactive” and the activity, negative = cell killing [2, 4] was -11%. The activity, negative = cell killing [2, 5] was 8.98%, the activity, negative = cell killing [2, 11] was -29.6% and the activity, negative = cell killing [2, 6] was -25.4%. For the same compound, the Potency (astro) was “inactive”.
In the case of `O=C(Nc1cccc(C2=NCCN2)c1)Nc1cccc(C2=NCCN2)c1`, the Potency (Es-2) was “inactive”, the Potency (HeLa) was “inactive” and the Potency (Hek293T) was “inactive”. The Potency (JEG-3) was “inactive”, the Potency (OV90) was “inactive” and the Potency (PA-1) was “inactive”. The Potency (Tov112D) was “inactive”, the activity, negative = cell killing [2, 4] was 7.96% and the activity, negative = cell killing [2, 5] was -22.5%. The activity, negative = cell killing [2, 11] was 2.01%, the activity, negative = cell killing [2, 6] was -6.35% and the Potency (astro) was “inactive”.
With `Cc1cc(C)cc(OCC2CNC(=O)O2)c1` (stereo not given) the Potency (Es-2) was “inactive”, the Potency (HeLa) was “inactive” and the Potency (Hek293T) was “inactive”. For the same compound, the Potency (JEG-3) was “inactive”, the Potency (OV90) was “inactive” and the Potency (PA-1) was “inactive”. The Potency (Tov-21-G) was “inactive”, the Potency (Tov112D) was “inactive” and the activity, negative = cell killing [2, 4] was 0.397%. The activity, negative = cell killing [2, 5] was -17.2%, the activity, negative = cell killing [2, 11] was -25.9% and the activity, negative = cell killing [2, 6] was 3.04%. For the same compound, the Potency (astro) was “inactive”.
